Structures are written as SMILES. This is part of a sample that, as a whole, favours compounds with a hit. Of some 83,000 tested, about 20% had one in any assay.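 How to read the values: 0–100, growth inhibition (40 = 60% inhibited); 0, no net growth; -100 to 0, cell death (-40 = 40% of starting cells died; -100 = all dead).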 Activity calls are given as the source filed them. How the source made its calls: active means growth percent below 10; inactive means the rest.

This assay has as its system ACHN renal. The assay is described as follows: NCI-60 one-dose screen, 48 h (100 = growth as untreated, 0 = no growth, -100 = all killed). The settings on record: 10 µM unless noted.
For `COC(=O)[C@@H](C)C[C@H](Cc1ccccc1)NC(=O)c1nc([C@@H](C[C@H](C(C)C)N(C)C(=O)[C@@H](NC(=O)[C@H]2CCCN2C)C(C)C)OC(C)=O)sc1C`, the growth was 19.6% (inactive). For `CCCCCSC1C2C(=O)C(Br)=CC13CCNc1c(O)c4c5c(c13)=[N+]2CCC=5C=N4` (stereo unspecified) the value was -90.2% (active); for `CC1=C(CCCOC(=O)CN)C2=C(C)C3(CC3)[C@@](C)(O)C(=O)C2=C1`, 97.4% (inactive); for `COC(=O)CC[C@H](Cc1ccccc1)NC(=O)c1csc([C@@H](C[C@H](C(C)C)N(C)C(=O)[C@@H](NC(=O)[C@H]2CCCCN2C)C(C)C)OC(C)=O)n1`, 23.9% (inactive). The same measure for `COC(=O)CC12CC(NC(=O)c3csc([C@@H](C[C@H](C(C)C)N(C)C(=O)[C@@H](NC(=O)[C@H]4CCCCN4C)C(C)C)OC(C)=O)n3)(C1)C2`: 17.2% (inactive); for `O=C1CNC(c2ccccc2)c2cc(Cl)ccc2N1` (stereo unspecified): 109% (inactive); for `CC1(C)N=C(N)N=C(N)N1c1cccc(CCCCc2ccc(Cl)c(S(=O)(=O)F)c2)c1`: 87.5% (inactive).

As to `CC(=O)O[C@H](C[C@H](C(C)C)N(C)C(=O)[C@@H](NC(=O)[C@H]1CCCCN1C)C(C)C)c1nc(C(=O)N[C@@H](Cc2ccccc2)C[C@H](C)C(=O)O)c(C(C)C)s1`, the growth was 27.3% (inactive). In the case of `COC(=O)[C@@H](C)C[C@H](Cc1ccccc1)NC(=O)c1csc(CC[C@H](C(C)C)N(C)C(=O)[C@@H](NC(=O)[C@H]2CCCCN2C)C(C)C)n1`, the growth was 45.2% (inactive). The same measure for `CCOP(=O)(NC[C@H]1O[C@](O)(CO)[C@@H](O)[C@@H]1O)OCC`: 103% (inactive). The same measure for `COc1cc([C@@H]2c3cc4c(cc3[C@H](OC(C)=O)[C@H]3COC(=O)[C@H]23)OCO4)cc(OC)c1OC`: 28.7% (inactive); for `COC(=O)[C@@H](C)C[C@H](Cc1cn(C)c2ccccc12)NC(=O)c1csc([C@@H](C[C@H](C(C)C)N(C)C(=O)[C@@H](NC(=O)[C@H]2CCCCN2C)C(C)C)OC(C)=O)n1`: 18.8% (inactive); for `CCOC(=O)[C@@H](C)C[C@H](Cc1ccccc1)NC(=O)c1csc([C@@H](C[C@H](C(C)C)N(C)C(=O)[C@@H](NC(=O)[C@H]2CCCCN2C)C(C)(C)C)OC(C)=O)n1`: 17.1% (inactive). For `CC1=C(CCCNS(C)(=O)=O)C2=C(C)C3(CC3)[C@@](C)(O)C(=O)C2=C1`, the growth is -23.6% (active).

Turning to `COC(=O)[C@@H](C)C[C@H](Cc1ccccc1)NC(=O)c1cccc([C@@H](C[C@H](C(C)C)N(C)C(=O)[C@@H](NC(=O)[C@H]2CCCCN2C)C(C)C)OC(C)=O)n1`, the growth is 30.4% (inactive). The same measure for `CNC(=O)Oc1ccc(C(C)(C)C)cc1OC(=O)NC`: 106% (inactive); for `CC1(C)C(C(=O)c2cn(CCCCF)c3ccccc23)C1(C)C`: 115% (inactive); for `CC(=O)O[C@H](C[C@H](C(C)C)N(C)C(=O)[C@@H](NC(=O)[C@H]1CCCCN1C)C(C)C)c1nc(C(=O)NC2CCC(C(=O)O)CC2)cs1` (stereo partly specified): 86.8% (inactive). With `CCCC[C@H](NC(=O)[C@H]1CCCN1C)C(=O)N(C)[C@H](C[C@@H](OC(C)=O)c1nc(C(=O)N[C@@H](Cc2ccccc2)C[C@H](C)C(=O)OCC)cs1)C(C)C`, the growth was 17.5% (inactive).

Consider `CCOC(=O)[C@@H](C)C[C@H](Cc1ccccc1)NC(=O)c1csc([C@@H](C[C@H](C(C)C)N(C)C(=O)CNC(=O)[C@H]2CCCCN2C)OC(C)=O)n1`, for which the growth was 43.7% (inactive). Consider `COc1ccc([As]=[As]c2ccc(OC)c(NCS(=O)(=O)O)c2)cc1NCS(=O)(=O)O` (stereo unspecified), for which the growth was 46.6% (inactive). For `CC1=C(CCCOC(=O)[C@H](N)CC(C)C)C2=C(C)C3(CC3)[C@@](C)(O)C(=O)C2=C1` the value was -43% (active); for `O=[N+]([O-])c1cc(I)cc([N+](=O)[O-])c1`, 121% (inactive). For `CC(=O)OC[C@]1(C)C=C2C(=O)[C@](C)(O)C3(CC3)C(C)=C2[C@H]1OC(=O)N(C)CCN(C)C(=O)OC(C)(C)C` the value was -8.88% (active); for `CC[C@H](C)[C@H](NC(=O)[C@H]1CCCCN1C)C(=O)N(C)[C@H](CCc1nc(C(=O)N[C@@H](Cc2ccccc2)C[C@H](C)C(=O)OC)cs1)C(C)C`, 29.3% (inactive); for `COc1ccc(Nc2ccc([N+](=O)[O-])cc2[N+](=O)[O-])cc1CN(CCCl)CCCl`, 15.2% (inactive).

For the origin of these results see PubChem BioAssay (NCI).
